Inconclusive results are not listed. Activity calls are given as the source filed them. How the source made its calls: active means hit-call score of the fitted dose curve at least 0.9, where 1 is the maximum; inconclusive means response in the unintended direction; inactive means score below 0.9.

Read-out in the test: ABC Transporter (ABCB11), ABCB11 (gene 8647)
The test is described as follows: CLD_ABCB11_6hr: CellzDirect (CLD) Gene Expression Assay for ABC Transporter (ABCB11) at 6 hours (AID 2283675).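 Further: hits raise ABCB11 mRNA level so AC50 marks induction.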 As to the method: CLD_6hr is a cell-based, multiplexed-readout assay that uses hepatocyte, a human liver primary cell, with measurements taken at 6 hours after chemical dosing in a 96-well plate.CLD_ABCB11_6hr is one of 16 assay component(s) measured or calculated from the CLD_6hr assay. It is designed to make measurements of mRNA induction, a form of inducible reporter, as detected with chemiluminescence signals by Quantitative Nuclease Protection Assay (qNPA) technology.Data from the assay component CLD_ABCB11_6hr was analyzed at the endpoint, CLD_ABCB11_6hr, in the positive analysis fitting direction relative to DMSO as the negative control and baseline of activity. Using a type of inducible reporter, gain-of-signal activity can be used to understand changes in the reporter gene as they relate to the gene ABCB11. Furthermore, this assay endpoint can be referred to as a primary readout. To generalize the intended target to other relatable targets, this assay endpoint is annotated to the transporter intended target family, where subfamily is ABC transporter.
Human hepatocyte cultures were treated daily for two consecutive days with fresh dosing solutions containing appropriate concentrations of the 320 ToxCast chemicals (chemical identities were blinded to CellzDirect and other ToxCast collaborators), vehicle control (0.2% DMSO), and positive control inducers as summarized in Table 1. Due to the large number of treatment groups and chemicals examined, the ToxCast chemicals were divided into two groups (spanning two independent cultures of hepatocytes from separate donor preparations (Hu778: ToxCast plates 1 and 2; Hu776: ToxCast plates 3 and 4). Each preparation of human hepatocyte cultures was treated with respective vehicle control, medium only control, set of six positive controls/reference chemicals for the five hepatic receptor pathways, and a subset of eight of the ToxCast chemicals (indoxacarb, pyrithiobac-sodium, norflurazon, cyhalofop-butyl, methomyl, thiram, acetochlor, and propiconazole). These replicate data, coupled with internal replicates designed within the blinded ToxCast chemical library, provided additional data to evaluate interindividual differences between hepatocyte preparations and their potential impact on chemical profiles.Cell morphology and integrity were evaluated using phase-contrast microscopy as an indicator of hepatocyte cell health (Tyson & Green, 1987). Cultures for each treatment group (i.e., media, vehicle [0.2% DMSO], positive control inducers [multiple concentrations], and the ToxCast chemicals [multiple concentrations]) were observed and cell morphology was assessed relative to vehicle control cultures at each harvest time point (0, 6, 24, or 48 h). […] Images were evaluated at the conclusion of the study to assess changes in cell integrity and account for the effects of chemical exposure on uncharacteristic changes in concentration-dependent gene expression profiles. The results from these determinations of apparent cytotoxicity were annotated (yes/no) alongside the corresponding qNPA data for reference.At the conclusion of each treatment period, hepatocyte cultures (96-well) were washed with 1 volume of HBSS, lysed by addition of 25 ul ArrayPlate lysis buffer (HTG, Tucson, AZ), and 70 ul/well of Denaturation Oil, denatured by incubation at 95C for 10 min, and frozen at approximately -70C until analysis by nuclease protection assay (qNPA) (Roberts et al., 2007). For qNPA analysis, cell lysates were thawed at 50C for approximately 30 min, qNPA probes were added, and samples were incubated at 95C for 10 min to begin the detection process by denaturing the target RNA, dissociating the duplexes and secondary structure hybridization. At the conclusion of the hybridization period, S1 nuclease reagent was added to each sample to digest all nonprotected nucleotides at 50C for 60-90 min. […]
Regarding `CCCN(CCC)c1c([N+](=O)[O-])cc(S(N)(=O)=O)cc1[N+](=O)[O-]`, the result was inactive.

In the case of `COC(=O)C(C)Oc1ccc(Oc2ccc(Cl)cc2Cl)cc1` (stereo not given), the compound was classed as inactive.

On to `COc1nc(C)nc(NC(=O)NS(=O)(=O)c2ccccc2Cl)n1`, for which the outcome was inactive.

On to `CO/C=C(/C(=O)OC)c1ccccc1Oc1cc(Oc2ccccc2C#N)ncn1`, for which the compound was classed as inactive.

With `CCOP(=S)(OCC)SCn1c(=O)oc2cc(Cl)ccc21`, the outcome was inactive.

On to `Cc1ccc(-c2c(Cl)nc(C#N)n2S(=O)(=O)N(C)C)cc1`, for which the outcome was inactive.

On to `CS/C(C)=N/OC(=O)N(C)SN(C)C(=O)O/N=C(\C)SC`, for which the call was inactive.

Consider `CC(Oc1ccc(Cl)cc1Cl)C(=O)O` (stereo not given), for which the call was inactive.

Consider `CCCCNC(=O)n1c(NC(=O)OC)nc2ccccc21`, for which the call was inactive.

For `CCOC(=O)CC(SP(=S)(OC)OC)C(=O)OCC` (stereo not given), the compound was called inactive.

Take `COP(N)(=O)SC` (stereo not given): the outcome was inactive.

Consider `O=C(O)c1nc(Cl)ccc1Cl`, for which the result was inactive.

Consider `N#Cc1nn(-c2c(Cl)cc(C(F)(F)F)cc2Cl)c(N)c1S(=O)C(F)(F)F` (stereo not given), for which the call was inactive.

In the case of `CCOc1cc(Oc2ccc(C(F)(F)F)cc2Cl)ccc1[N+](=O)[O-]`, the call was inactive.

Regarding `CCOC(=O)C(Cl)Cc1cc(-n2nc(C)n(C(F)F)c2=O)c(F)cc1Cl` (stereo not given), the call was inactive.

On to `CNC(=S)S`, for which the call was inactive.

As to `CCCCC(CC)COC(=O)c1ccccc1C(=O)OCC(CC)CCCC` (stereo not given), the compound was called inactive.

As for `COC(=O)C=C(C)OP(=O)(OC)OC`, the outcome was inactive.

In the case of `CCc1nn(C)c(C(=O)NCc2ccc(C(C)(C)C)cc2)c1Cl`, the compound was called inactive.

With `Cc1c(F)c(F)c(COC(=O)C2C(/C=C(\Cl)C(F)(F)F)C2(C)C)c(F)c1F` (stereo not given), the result was inactive.

With `COC(=O)c1ccccc1C(=O)OC`, the compound was classed as inactive.

Consider `COP(=S)(OC)Oc1nc(Cl)c(Cl)cc1Cl`, for which the compound was classed as inactive.

Regarding `CCCCNC(=O)OCC#CI`, the compound was called inactive.

`CC(C)(C)c1ccc(CSc2cnn(C(C)(C)C)c(=O)c2Cl)cc1`: the compound was classed as inactive.

Take `N#Cc1cc(Br)c(O)c(Br)c1`: the compound was classed as inactive.

On to `CCON=C(CC)C1=C(O)CC(c2c(C)cc(C)cc2C)CC1=O` (stereo not given), for which the outcome was inactive.

Take `C#CCOS(=O)OC1CCCCC1Oc1ccc(C(C)(C)C)cc1` (stereo not given): the result was inactive.

For the compound `C=CCC1=C(C)[C@@H](OC(=O)[C@@H]2[C@@H](C=C(C)C)C2(C)C)CC1=O`, the compound was called inactive.

As to `COc1nc(C)nc(NC(=O)NS(=O)(=O)c2ccccc2CCC(F)(F)F)n1`, the call was inactive.

Regarding `Oc1ccccc1-c1ccccc1`, the call was inactive.

On to `CCCCOC(=O)c1ccccc1C(=O)OCCCC`, for which the result was inactive.

Regarding `OC(c1ccc(Cl)cc1)(c1cncnc1)c1ccccc1Cl` (stereo not given), the compound was called inactive.

Consider `COC(=O)N(OC)c1ccccc1COc1ccn(-c2ccc(Cl)cc2)n1`, for which the compound was called inactive.

Turning to `COc1ccc(C(c2ccc(OC)cc2)C(Cl)(Cl)Cl)cc1`, the result was inactive.

As to `CN(C)C(=S)SSC(=S)N(C)C`, the result was inactive.

The record behind these values is PubChem BioAssay (EPA / NIEHS).
